{"source": "PubChem BioAssay", "key": {"[1]": {"experiment": "sensitizers of A549 cells to miR-34 induction, primary screen, imaging, A549 dox-inducible miR-34, nuclei and caspase counts (AID 1347080)", "conditions": "A549 miR-34 inducible, Hoechst nuclei count, 48 h"}, "[2]": {"experiment": "survival rescue of mitochondrial mutant cells in low glucose, primary screen, MELAS cybrids, Rieske KO mouse fibroblasts, CellTiter-Glo (AID 1508586;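 active = mean z-score across replicates of 1.96 or higher in either the MELAS or the Rieske mutant cell line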;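 note: z relative to plate mean and SD of compound and empty wells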)"}, "[3]": {"target": "NAD(+) hydrolase SARM1 (Homo sapiens) (UniProt Q6SZW1)", "sequence (Q6SZW1 whole entry, looked up)": "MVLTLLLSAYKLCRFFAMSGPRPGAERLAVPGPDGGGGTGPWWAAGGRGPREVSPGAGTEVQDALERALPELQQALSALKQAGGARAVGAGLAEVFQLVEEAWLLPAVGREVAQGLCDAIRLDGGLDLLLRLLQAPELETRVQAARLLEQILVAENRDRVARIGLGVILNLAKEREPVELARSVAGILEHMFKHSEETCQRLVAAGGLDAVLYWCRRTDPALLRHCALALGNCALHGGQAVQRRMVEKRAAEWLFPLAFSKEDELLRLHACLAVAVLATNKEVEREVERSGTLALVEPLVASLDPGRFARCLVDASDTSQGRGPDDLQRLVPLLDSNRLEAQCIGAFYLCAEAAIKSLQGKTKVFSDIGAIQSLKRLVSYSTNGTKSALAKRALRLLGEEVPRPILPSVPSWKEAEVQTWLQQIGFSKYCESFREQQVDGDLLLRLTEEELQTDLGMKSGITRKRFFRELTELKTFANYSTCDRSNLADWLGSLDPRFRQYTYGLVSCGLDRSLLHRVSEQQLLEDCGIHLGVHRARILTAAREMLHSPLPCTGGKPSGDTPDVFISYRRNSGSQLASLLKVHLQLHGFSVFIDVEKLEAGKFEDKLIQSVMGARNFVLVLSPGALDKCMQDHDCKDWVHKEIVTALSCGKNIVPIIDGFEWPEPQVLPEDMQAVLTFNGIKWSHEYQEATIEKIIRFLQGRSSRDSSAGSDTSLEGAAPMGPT", "experiment": "SARM1 TIR NADase inhibitors, cell lysate, NAD-Glo luminescence (AID 1508614;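 active = compound whose remaining NAD level is above about 45 nM, limit read from the data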)", "conditions": "SAM-TIR HEK293T lysate NADase, at 1 µM, stronger effect = higher value"}, "[4]": {"target": "Mitogen-activated protein kinase 7 (Homo sapiens) (UniProt Q13164)", "sequence (Q13164 whole entry, looked up, the tested form may be a part)": "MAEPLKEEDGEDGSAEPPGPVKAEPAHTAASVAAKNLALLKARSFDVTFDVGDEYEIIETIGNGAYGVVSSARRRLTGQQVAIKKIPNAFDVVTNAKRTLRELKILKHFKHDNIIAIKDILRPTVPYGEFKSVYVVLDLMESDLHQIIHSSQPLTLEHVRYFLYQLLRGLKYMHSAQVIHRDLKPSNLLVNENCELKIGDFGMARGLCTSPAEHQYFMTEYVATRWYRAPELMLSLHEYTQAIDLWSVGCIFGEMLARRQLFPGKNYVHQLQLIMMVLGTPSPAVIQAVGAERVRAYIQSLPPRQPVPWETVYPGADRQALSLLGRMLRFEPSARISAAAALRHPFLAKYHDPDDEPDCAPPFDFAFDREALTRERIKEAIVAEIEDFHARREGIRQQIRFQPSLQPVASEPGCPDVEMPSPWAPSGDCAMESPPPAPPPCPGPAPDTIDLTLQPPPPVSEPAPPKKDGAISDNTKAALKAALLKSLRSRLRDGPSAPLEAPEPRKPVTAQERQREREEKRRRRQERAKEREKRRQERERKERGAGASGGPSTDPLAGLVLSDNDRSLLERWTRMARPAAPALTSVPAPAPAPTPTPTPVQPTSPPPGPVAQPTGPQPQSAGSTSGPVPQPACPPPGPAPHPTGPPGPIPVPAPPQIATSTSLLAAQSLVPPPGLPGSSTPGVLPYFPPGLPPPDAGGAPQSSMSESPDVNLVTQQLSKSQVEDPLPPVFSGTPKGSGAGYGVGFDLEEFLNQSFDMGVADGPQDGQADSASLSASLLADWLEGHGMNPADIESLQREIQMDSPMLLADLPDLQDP", "experiment": "ERK5 transactivation activators in reporter cells, primary screen, cell-based, HTS (AID 1508626;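 active = luciferase signal above three times the same-plate solvent-only control wells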;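 note: luciferase driven by Gal4-ERK5 fusion binding five Gal4 sites before minimal TATA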)", "conditions": "HeLa Gal4-ERK5 transactivation, 18 h, at 5 µM, stronger effect = higher value"}, "[5]": {"experiment": "phospholipid biosynthesis inhibitors in animal cells, primary screen, cell-based, LOPAC library, screen 4 (AID 1347384; call rule not given here)", "conditions": "phospholipid biosynthesis inhibition screen, at 10 µM"}, "[6]": {"experiment": "viability rescue of complex I mutant cybrids, primary screen, cell-based, galactose medium, ATP luminescence (AID 1645843;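 active = z-score of at least 1.8 in each of two replicates, scored against plate mean and spread of sample wells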;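 note: positive z means more ATP and so rescue of galactose-driven cybrid death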)", "conditions": "complex I mutant cybrid cells, 72 h, stronger effect = higher value"}, "[7]": {"experiment": "LFS_MB_P medulloblastoma growth inhibition, cell-based, chromothripsis tumors, cisplatin or BGB combos (AID 1671449; in the data active = inhibition above about 80%;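 note: cells exposed for 96 hours; 0% = vehicle DMSO and 100% = killing by high DMSO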)", "conditions": "LFS_MB_P medulloblastoma cells"}, "[8]": {"experiment": "HDN33 neuroblastoma growth inhibition, cell-based, chromothripsis tumors, cisplatin or BGB combos (AID 1671450; in the data active = inhibition above about 80%;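 note: cells exposed to compound for four days; 0% = vehicle DMSO and 100% = cell killing by high DMSO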)", "conditions": "HDN33 neuroblastoma cells, stronger effect = higher value"}, "[9]": {"experiment": "ICB984 medulloblastoma cell growth inhibition, synergistic combos for chromothripsis tumors, cisplatin or BGB combos (AID 1671451; call rule not given here;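 note: cells exposed for 96 hours before readout; 0% = vehicle DMSO and 100% = killing by high DMSO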)", "conditions": "ICB984 medulloblastoma cells, drug combinations, stronger effect = higher value"}, "[10]": {"experiment": "LFS_MB_1R medulloblastoma cell growth inhibition, synergistic combos for chromothripsis tumors, cisplatin or BGB combos (AID 1671452; in the data active = inhibition above about 80%;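 note: cells exposed for 96 hours before readout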)", "conditions": "LFS_MB_1R medulloblastoma cells, stronger effect = higher value"}, "[11]": {"experiment": "HTB85 osteosarcoma cell growth inhibition, synergistic combos for chromothripsis tumors, BGB or cisplatin IC20 combos (AID 1671453; in the data active = inhibition above about 80%;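 note: cells exposed for 96 hours before readout; 0% = vehicle DMSO and 100% = high DMSO killing control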)", "conditions": "HTB85 osteosarcoma cells, drug combinations, stronger effect = higher value"}, "[12]": {"experiment": "CRL2098 osteosarcoma cell growth inhibition, synergistic combos for chromothripsis tumors, BGB or cisplatin IC20 combos (AID 1671454; in the data active = inhibition above about 80%;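 note: cells exposed for 96 h before readout; 0% = vehicle DMSO and 100% = killing by high DMSO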)", "conditions": "CRL2098 osteosarcoma cells, drug combinations, stronger effect = higher value"}, "[13]": {"experiment": "HD-MB03 medulloblastoma cell growth inhibition, synergistic combos for chromothripsis tumors, BGB or cisplatin IC20 combos (AID 1671455; in the data active = inhibition above about 83%;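 note: 0% = vehicle DMSO and 100% = high DMSO as cytotoxic control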)", "conditions": "HD-MB03 medulloblastoma cells, stronger effect = higher value"}, "[14]": {"conditions": "stronger effect = lower value, cell number ratio, induced over uninduced"}, "[15]": {"conditions": "measured here: relative caspase fold change +Dox/-Dox"}, "[16]": {"conditions": "measured here: total cells with miR-34 induction, stronger effect = lower value"}, "[17]": {"conditions": "measured here: total cells without miR-34 induction"}, "[18]": {"conditions": "MELAS cybrid survival, CellTiter-Glo 48 h, stronger effect = higher value"}, "[19]": {"conditions": "Rieske KO mouse fibroblast survival, CellTiter-Glo 72 h"}, "[20]": {"conditions": "measured here: combination with BGB IC40, at 0.05 µM"}}, "note": "Values joined by “and” are separate entries in the source; they are usually repeats but may differ in a detail not shown here. Equal values may be shown once. Active and inactive are the calls of the source.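 Rule for the calls, unless noted: active = compounds whose cell count with miR-34 switched on is under 0.7 times the count with it off; inactive = the rest.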"}
{"smiles": "CCCCc1nc(Cl)c(CO)n1Cc1ccc(-c2ccccc2-c2nn[nH]n2)cc1", "values": [{"measurement": "fold change", "setting": "[1]; [14]", "value": "0.884 (inactive) and 0.804 (inactive)"}, {"measurement": "fold change", "setting": "[1]; [15]", "value": "0.724 and 6.97"}, {"measurement": "cell count", "setting": "[1]; [16]", "value": "7690 and 9920"}, {"measurement": "cell count", "setting": "[1]; [17]", "value": "8690 and 12300"}, {"measurement": "z-score", "setting": "[2]; [18]", "value": "-0.213 (inactive) and 0.409 (inactive)"}, {"measurement": "z-score", "setting": "[2]; [19]", "value": "-0.0146 and 0.701"}, {"measurement": "remaining NAD", "setting": "[3]", "value": "10 nM (inactive)"}, {"measurement": "luciferase signal", "setting": "[4]", "value": "44 AU (inactive)"}]}
{"smiles": "Nc1cc(-c2ccncc2)c[nH]c1=O", "values": [{"measurement": "fold change", "setting": "[1]; [14]", "value": "0.97 (inactive) and 0.958 (inactive)"}, {"measurement": "fold change", "setting": "[1]; [15]", "value": "0.721 and 1.08"}, {"measurement": "cell count", "setting": "[1]; [16]", "value": "9670 and 8610"}, {"measurement": "cell count", "setting": "[1]; [17]", "value": "9980 and 8980"}, {"measurement": "z-score", "setting": "[2]; [18]", "value": "-0.926 (inactive)"}, {"measurement": "z-score", "setting": "[2]; [19]", "value": -1.08}, {"measurement": "remaining NAD", "setting": "[3]", "value": "10 nM (inactive)"}, {"measurement": "luciferase signal", "setting": "[4]", "value": "104 AU (inactive)"}]}
{"smiles": "CCN(CCCCOC(=O)c1ccc(OC)c(OC)c1)C(C)Cc1ccc(OC)cc1", "note": "(stereo not given)", "values": [{"measurement": "fold change", "setting": "[1]; [14]", "value": "0.98 (inactive) and 0.929 (inactive)"}, {"measurement": "fold change", "setting": "[1]; [15]", "value": "1.13 and 3.04"}, {"measurement": "cell count", "setting": "[1]; [16]", "value": "7620 and 11300"}, {"measurement": "cell count", "setting": "[1]; [17]", "value": "7780 and 12200"}, {"measurement": "z-score", "setting": "[2]; [18]", "value": "1.33 (inactive)"}, {"measurement": "z-score", "setting": "[2]; [19]", "value": 0.343}, {"measurement": "remaining NAD", "setting": "[3]", "value": "10 nM (inactive)"}, {"measurement": "luciferase signal", "setting": "[4]", "value": "52 AU (inactive)"}]}
{"smiles": "CCCCC1(COC(=O)CCC(=O)O)C(=O)N(c2ccccc2)N(c2ccccc2)C1=O", "values": [{"measurement": "fold change", "setting": "[1]; [14]", "value": "0.884 (inactive)"}, {"measurement": "fold change", "setting": "[1]; [15]", "value": 1.12}, {"measurement": "cell count", "setting": "[1]; [16]", "value": 8700}, {"measurement": "cell count", "setting": "[1]; [17]", "value": 9850}, {"measurement": "z-score", "setting": "[2]; [18]", "value": "0.542 (inactive)"}, {"measurement": "z-score", "setting": "[2]; [19]", "value": 0.234}, {"measurement": "remaining NAD", "setting": "[3]", "value": "10 nM (inactive)"}]}
{"smiles": "O=C(O)CCCCCCCC(=O)O", "values": [{"measurement": "fold change", "setting": "[1]; [14]", "value": "0.959 (inactive) and 0.941 (inactive)"}, {"measurement": "fold change", "setting": "[1]; [15]", "value": "0.966 and 3.31"}, {"measurement": "cell count", "setting": "[1]; [16]", "value": "9890 and 11100"}, {"measurement": "cell count", "setting": "[1]; [17]", "value": "10300 and 11800"}, {"measurement": "outcome", "setting": "[5]", "value": "inactive"}, {"measurement": "remaining NAD", "setting": "[3]", "value": "10 nM (inactive)"}, {"measurement": "luciferase signal", "setting": "[4]", "value": "24 AU (inactive)"}, {"measurement": "z-score", "setting": "[6]", "value": "0.635 (inactive)"}, {"measurement": "inhibition", "setting": "[7]; at 0.5 µM, stronger effect = higher value", "value": "14.6% (inactive)"}, {"measurement": "inhibition", "setting": "[7]; measured here: combination with BGB IC20, at 0.005 µM", "value": -16.4, "unit": "%"}, {"measurement": "inhibition", "setting": "[7]; measured here: combination with BGB IC40, at 0.005 µM", "value": -8.17, "unit": "%"}, {"measurement": "inhibition", "setting": "[7]; [20]", "value": 6.68, "unit": "%"}, {"measurement": "inhibition", "setting": "[7]; measured here: combination with cisplatin, at 0.5 µM, stronger effect = higher value", "value": 8.46, "unit": "%"}, {"measurement": "inhibition", "setting": "[7]; measured here: combination with cisplatin, at 5 µM, stronger effect = higher value", "value": -13.6, "unit": "%"}, {"measurement": "inhibition", "setting": "[8]; BGB combo, at 5 µM", "value": -29.2, "unit": "%"}, {"measurement": "inhibition", "setting": "[8]; at 0.5 µM", "value": "-40.9% (inactive)"}, {"measurement": "inhibition", "setting": "[8]; cisplatin combo, at 5 µM", "value": -22.7, "unit": "%"}, {"measurement": "inhibition", "setting": "[8]; measured here: with BGB IC20 combination, at 0.5 µM", "value": -45.6, "unit": "%"}, {"measurement": "inhibition", "setting": "[8]; measured here: with cisplatin IC20 combination, at 0.5 µM", "value": -37.4, "unit": "%"}, {"measurement": "inhibition", "setting": "[8]; single agent, at 5 µM", "value": -34.5, "unit": "%"}, {"measurement": "inhibition", "setting": "[9]; BGB IC20 combo, at 0.005 µM", "value": -5.6, "unit": "%"}, {"measurement": "inhibition", "setting": "[9]; BGB IC40 combo, at 0.005 µM", "value": -44.6, "unit": "%"}, {"measurement": "inhibition", "setting": "[9]; BGB IC40 combo, at 0.05 µM", "value": -20.8, "unit": "%"}, {"measurement": "inhibition", "setting": "[9]; at 0.5 µM", "value": "-26.1% (inactive)"}, {"measurement": "inhibition", "setting": "[9]; cisplatin combo, at 0.05 µM", "value": -24.1, "unit": "%"}, {"measurement": "inhibition", "setting": "[9]; cisplatin combo, at 0.5 µM", "value": -19.2, "unit": "%"}, {"measurement": "inhibition", "setting": "[9]; cisplatin combo, at 5 µM", "value": -29.2, "unit": "%"}, {"measurement": "inhibition", "setting": "[9]; measured here: 5 uM single agent, at 5 µM", "value": -20.6, "unit": "%"}, {"measurement": "inhibition", "setting": "[10]; at 0.5 µM", "value": "-28.5% (inactive)"}, {"measurement": "inhibition", "setting": "[10]; [20]", "value": -23.1, "unit": "%"}, {"measurement": "inhibition", "setting": "[10]; measured here: combination with cisplatin, at 0.5 µM", "value": -37.2, "unit": "%"}, {"measurement": "inhibition", "setting": "[10]; measured here: combination with cisplatin, at 5 µM", "value": -71.3, "unit": "%"}, {"measurement": "inhibition", "setting": "[11]; at 0.5 µM", "value": "-17.1% (inactive)"}, {"measurement": "inhibition", "setting": "[11]; measured here: with BGB IC20, at 0.5 µM", "value": -39.9, "unit": "%"}, {"measurement": "inhibition", "setting": "[11]; measured here: with BGB IC20, at 5 µM", "value": -68.2, "unit": "%"}, {"measurement": "inhibition", "setting": "[11]; measured here: with cisplatin IC20, at 0.5 µM", "value": -8.83, "unit": "%"}, {"measurement": "inhibition", "setting": "[11]; measured here: with cisplatin IC20, at 5 µM", "value": 0.863, "unit": "%"}, {"measurement": "inhibition", "setting": "[11]; single agent, at 5 µM", "value": -30.9, "unit": "%"}, {"measurement": "inhibition", "setting": "[12]; at 0.5 µM", "value": "-76.3% (inactive)"}, {"measurement": "inhibition", "setting": "[12]; measured here: combination with BGB at IC20, at 0.5 µM", "value": -57.7, "unit": "%"}, {"measurement": "inhibition", "setting": "[12]; measured here: combination with cisplatin at IC20, at 0.5 µM", "value": -93.4, "unit": "%"}, {"measurement": "inhibition", "setting": "[13]; at 0.5 µM", "value": "-14.1% (inactive)"}, {"measurement": "inhibition", "setting": "[13]; measured here: combo with BGB at IC20, at 0.5 µM", "value": -13.8, "unit": "%"}, {"measurement": "inhibition", "setting": "[13]; measured here: combo with cisplatin at IC20, at 0.5 µM", "value": -19.9, "unit": "%"}]}
